Assay results published in ChEMBL document CHEMBL4513216, “Probing the Open Global Health Chemical Diversity Library for Multistage-Active Starting Points for Next-Generation Antimalarials” (ACS Infect Dis, 2020).
Out of some 69,000 compounds screened, about 8,600 (12%) showed an effect of 50% or more. What follows is part of a selection rich in strong results, with near analogues and random picks from the rest.

What follows are molecules tested on Plasmodium berghei (assay: Screen against P. berghei liver stage (PbLuc), transformed with Luciferase, at 10uM). Conditions: tested at 10 uM.
Type: functional, HepG2

In order of rising INHIBITION:
1. COCCOCC(=O)N1CCC(c2ccccc2F)C1 (stereo not drawn)  -112%
2. Cc1nn(C)c(C)c1C1CCCN1C(=O)c1ccc(N(C)C)nn1 (stereo not drawn)  -71.1%
3. Cc1ccccc1C1CCN(C(=O)CCNC(=O)C(C)(C)C)C1 (stereo not drawn)  -66.4%
4. CS(=O)(=O)N1CCC(NC(=O)COc2ccc(Cl)cc2)CC1  -61.4%
5. COc1c(C2CCCN2C(=O)c2ccc(N(C)C)nn2)c(C)nn1C (stereo not drawn)  -57.4%
6. Cc1c(C[S+](C)[O-])cccc1NC(=O)c1cc(Cl)ccn1 (stereo not drawn)  -42.1%
7. O=C(Nc1ccccc1F)C1CSCN1C(=O)CCc1ccco1 (stereo not drawn)  -39.2%
8. c1ccc2nc(N3CCOC(Cn4cccn4)C3)cnc2c1 (stereo not drawn)  -34%
9. CCC(=O)Nc1nnc(CCOc2ccccc2OC)s1  -23.8%
10. Cc1cc(CN(C)C(=O)NCc2ccccn2)no1  -22.8%
11. CN1CCCC1c1nccnc1-c1ccc(C(=O)O)cc1 (stereo not drawn)  -14.2%
12. O=C(NCCc1cccnc1)Nc1cc(C(F)(F)F)c[nH]c1=O  -12.6%
13. CC1c2ncc(CN3CCN(C)CC3)n2CCN1CC1CC1 (stereo not drawn)  -10.4%
14. O=C(O)[C@@H]1CN(C(=O)CSCC2CC2)C[C@H]1c1ccncc1  -8.7%
15. COc1ccc(Cl)cc1C(=O)N(C)Cc1cc(C)on1  -4.16%
16. COc1ccc(C)cc1CC(=O)NS(=O)(=O)c1ccc(C(N)=O)cc1  -2.19%
17. COc1ccc2c(c1)C(=O)CC1(CCN(Cc3ccc(F)cc3)CC1)O2  -0.371%
18. Cc1cc(C(=O)N2CC[C@@H](O)[C@@H]2Cc2ccccc2)no1  2.58%
19. COCCNC(=O)[C@@H]1C[C@@H]2CCN(c3ncccn3)C[C@H]2O1  4.57%
20. COc1ccc2c(c1)OC1(CCN(Cc3ccccc3C)CC1)CC2=O  5.56%
21. Cc1nn(C)c(C)c1C1CCCN1C(=O)c1ccc(C(N)=O)cn1 (stereo not drawn)  9.555%
22. Cc1cc(N2CCC3(CC2)C(C(=O)O)CC(=O)N3C)nc2ccccc12 (stereo not drawn)  9.56%
23. CCN(c1ccc(C(=O)N2CCCC(C)C2)cc1)S(=O)(=O)CC (stereo not drawn)  10.1%
24. CC(C(=O)Nc1ccccn1)n1ccc(C(F)(F)F)n1 (stereo not drawn)  11%
25. Cc1c(NC(=O)N(C)CCn2cnnc2)cccc1OC1CCCC1  13.3%
26. Cc1ccc(-n2nnc(C(=O)O)c2C)c(C)c1  14.2%
27. CCN(C)C(=O)Nc1cc(F)c(OC)cc1F  14.9%
28. Cc1cc(C(=O)N(CC(F)(F)F)C2CCOCC2)c(C)o1  15%
29. Cc1cc(N2CCC3(CCCN(CCO)C3=O)C2)nc2cc(Cl)ccc12 (stereo not drawn)  16.1%
30. Cc1cc(-c2cc(N)c(=O)n(CC(=O)NC3CCCC3)n2)c(C)o1  18.27%
31. COCCC1(C(=O)O)CCCN(c2cc(C)c3ccccc3n2)C1 (stereo not drawn)  20.2%
32. Cc1nn(C)c(C)c1NC(=O)CN1CCN(c2nccs2)C(C)C1 (stereo not drawn)  21.6%
33. CSCCC(=O)N1C[C@@H](C)[C@](O)(C(C)C)C1  22.5%
34. CCN(c1ccc(C(=O)N2CCC(C)CC2)cc1)S(=O)(=O)CC  22.9%
35. Cc1ccc(CN2CC[C@@H]3[C@@H](CO[C@H]3CN3CCN(C)CC3)C2)cc1  23.3%
36. O=C(NCCCn1cccn1)N1CCCC1c1cccs1 (stereo not drawn)  25.2%
37. O=C(NCC1Cn2nnc(-c3ccoc3)c2CO1)c1ccc[nH]1 (stereo not drawn)  27.4%
38. CCNC(=O)c1ccc(NC(=O)N(C)Cc2cc(C)on2)c(C)c1  29.6%
39. CCN(CC1CCOC1)C(=O)c1cn2ccc(C)cc2n1 (stereo not drawn)  30.5%
40. COc1ccc2c(c1)OC1(CCN(Cc3ccc(C)cc3)CC1)CC2=O  31.2%
41. Cc1cc(N2CCC(O)(C(=O)O)CC2)nc2ccccc12  32.2%
42. Cc1cccc(NC(=O)C2CSCN2C(=O)c2cnccn2)c1C (stereo not drawn)  33.35%
43. COc1ccc(F)cc1C(=O)N(C)Cc1cc(C)on1  35.7%
44. Cc1nnc(CNC(C)c2cc(C)c(F)c(C)c2)s1 (stereo not drawn)  36.2%
45. COc1cc(F)c(NC(=O)N(C)CCNC(=O)N(C)C)cc1F  36.3%
46. Cc1ccsc1CN1CC[C@H]2OCC[C@@]2(C(=O)N2CCCO2)C1  37.2%
47. COc1ccc2c(c1)OC1(CCN(Cc3cccc(C)c3)CC1)CC2=O  37.2%
48. Cc1cc(N2CCC3(CCCN(CCO)C3=O)C2)nc(C)c1C#N (stereo not drawn)  38%
49. CN(C)CC1CN(c2cnc3ccccc3n2)CCO1 (stereo not drawn)  38.8%
50. CCOCCC(=O)N1C[C@@H]2CC[C@H]1CN(c1ncccn1)C2  43.2%
51. CC(O)CN1CCC(CNCc2ccc(OC(F)(F)F)cc2)CC1 (stereo not drawn)  44.7%
52. CCNC(=O)N(CCCO)C1CCCc2ccccc21 (stereo not drawn)  45.7%
53. Cc1ncsc1CN(Cc1ccccc1)Cc1ncc[nH]1  46.6%
54. Cc1cc(N2CCC(CO)(CC3CCCCO3)CC2)c2ccccc2n1 (stereo not drawn)  47.6%
55. Cc1nn(C)c(Cl)c1C1CCCN1C(=O)c1ccc(O)nc1 (stereo not drawn)  48.1%
56. COc1ccc(S(N)(=O)=O)cc1C(=O)N(C)Cc1cc(C)on1  51.2%
57. COc1ccc2c(c1)OC1(CCN(Cc3ccc(F)cc3)CC1)CC2=O  51.6%
58. COc1cc(F)c(NC(=O)N(C)Cc2cc(C)on2)cc1F  52.6%
59. Cc1cc(N2CCC(CO)(CC3CCCCO3)CC2)nc2ccccc12 (stereo not drawn)  53%
60. Cc1nn(C)c(Cl)c1C1CCCN1C(=O)c1ccc(N(C)C)nn1 (stereo not drawn)  53.8%
61. COCCOCCC(=O)N1CCC(c2ccccc2C)C1 (stereo not drawn)  55.2%
62. Cc1cc(N2CCC3(CCCN(CCO)C3=O)C2)nc2ccccc12 (stereo not drawn)  57.2%
63. CCS(=O)(=O)N(C)c1ccc(C(=O)N2CCCC(C)C2)cc1 (stereo not drawn)  60.1%
64. COCCC1(C(=O)O)CCN(c2cc(C)c3ccccc3n2)CC1  62.8%
65. Cc1cc(CN(C)C(=O)Nc2ccccc2C)no1  67.1%
66. CCOC(=O)CN1CCC2(CC1)CC(=O)c1ccc(OC)cc1O2  72.4%
67. OCC1(CC2CCCCO2)CCN(c2cnc3ccccc3n2)CC1 (stereo not drawn)  83.9%
68. Cc1nn(C)c(Cl)c1C1CCCN1C(=O)c1ccc(C(N)=O)cn1 (stereo not drawn)  84.3%
